Test results as given in the supplement of paper PMC7595190.

Test system: MV4-11
Assay: CellTox Green cytotoxicity fluorescence relative to DMSO vehicle (fold of vehicle RFU); higher = more cell death (loss of membrane integrity), active = 2 or more
Protocol: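 Paediatric AML cell lines (MV4-11, CMK, Kasumi-1; 4x10^4 cells/well, 96-well) treated with single compounds from the Selleckchem apoptosis library at 0.01, 0.1 and 1 µM. Cytotoxicity was read with CellTox Green (RFU, Ex 485/Em 520) at 24, 48 and 72 h and normalised to the 0.1% DMSO vehicle. Normalised RFU >= 2 was taken as a successful, cell-killing treatment.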

Measured: CellTox Green cytotoxicity fluorescence

COc1ccc(C2=N[C@@H](c3ccc(Cl)cc3)[C@@H](c3ccc(Cl)cc3)N2C(=O)N2CCNC(=O)C2)c(OC(C)C)c1 [Nutlin-3]
inactive: 0.01 µM, 24 h 0.981 | 0.01 µM, 48 h 1 | 0.01 µM, 72 h 0.995 | 0.1 µM, 24 h 0.991 | 0.1 µM, 48 h 0.999 | 0.1 µM, 72 h 1.03 | 1 µM, 24 h 1.01 | 1 µM, 48 h 1.24 | 1 µM, 72 h 1.46

CCOc1cc(C(C)(C)C)ccc1C1=N[C@@](C)(c2ccc(Cl)cc2)[C@@](C)(c2ccc(Cl)cc2)N1C(=O)N1CCN(CCCS(C)(=O)=O)CC1
inactive: 0.01 µM, 24 h 0.993 | 0.01 µM, 48 h 1.01 | 0.01 µM, 72 h 1.01 | 0.1 µM, 24 h 1.03 | 0.1 µM, 48 h 1.07 | 0.1 µM, 72 h 1.13 | 1 µM, 24 h 1.07 | 1 µM, 48 h 1.63
active: 1 µM, 72 h 2.02

CC1(C)CCC(c2ccc(Cl)cc2)=C(CN2CCN(c3ccc(C(=O)NS(=O)(=O)c4ccc(N[C@H](CCN5CCOCC5)CSc5ccccc5)c(S(=O)(=O)C(F)(F)F)c4)cc3)CC2)C1 [Navitoclax]
active: 1 µM, 48 h 2.56 | 1 µM, 72 h 2.63
inactive: 0.01 µM, 24 h 0.946 | 0.01 µM, 48 h 1.02 | 0.01 µM, 72 h 1.07 | 0.1 µM, 24 h 1.04 | 0.1 µM, 48 h 1.41 | 0.1 µM, 72 h 1.67 | 1 µM, 24 h 1.32

FC(F)(F)c1ccc(CNc2ccc(Cc3c[nH]c4ncc(Cl)cc34)cn2)cn1 [Pexidartinib]
inactive: 0.01 µM, 24 h 1.01 | 0.01 µM, 48 h 1 | 0.01 µM, 72 h 1.01 | 0.1 µM, 24 h 1.07 | 0.1 µM, 48 h 1.17 | 0.1 µM, 72 h 1.21 | 1 µM, 24 h 1.09 | 1 µM, 48 h 1.41 | 1 µM, 72 h 1.74

O=C1CCC(N2C(=O)c3ccccc3C2=O)C(=O)N1 (stereo not given) [Thalidomide]
inactive: 0.01 µM, 24 h 0.964 | 0.01 µM, 48 h 0.959 | 0.01 µM, 72 h 0.973 | 0.1 µM, 24 h 0.954 | 0.1 µM, 48 h 0.962 | 0.1 µM, 72 h 0.958 | 1 µM, 24 h 0.952 | 1 µM, 48 h 0.965 | 1 µM, 72 h 1.12
